Hits are enriched below; roughly 7.8% of the tested compounds scored in any of these assays.
MARV entry inh = qHTS for inhibitors of binding or entry into cells for Marburg Virus; Marburg virus pseudotyped entry inhibition, cell reporter; Potency, µM (titrated, usually from 37.8 µM), for the others: top-dose activity change, negative = inhibition, actives largely listed as inhibitors; 1.8% of 300,000 active; AID 540276, 2011; calls by dose curve; tested in HEK293 cells; note: potency is the fitted concentration of half-maximal effect
HCV inhibitor = qHTS Assay for Inhibitors of Hepatitis C Virus (HCV). Huh7.5.1 HCVcc-Cre infection, luciferase reporter, 44 h. Potency, µM (titrated, usually from 41.8 µM), for the others: at the highest dose activity change, negative = inhibition, hits mostly inhibitors. 3.4% of 340,000 active. AID 651820, 2012; active = well fitted inhibition curve with a large enough effect; inconclusive = small, poorly fitted or top-dose-only effect, or another doubt; inactive = no such curve, though single readings can be large or run the other way; note: potency is the fitted concentration of half-maximal effect
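After 44 h co-culture of compound, cells and HCVcc-Cre (~0.5 moi), substrate is added for 15 min at room temperature and luciferase measured over 15 sec. Cells were seeded at 1,000/well and pre-cultured 4 h.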
HCMV antiviral = qHTS Assay for inhibitors of the human cytomegalovirus (HCMV); HFF cells, HCMV-luciferase reporter, 72 h; stronger effect = lower value; activity change, negative = inhibition, % at 57.5 µM; 4.5% of 410,000 active; AID 1259415, 2018; in the data active = activity change below about -60%; inconclusive = no clear call, values can overlap the other calls; inactive = above about -39%
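HFF cells seeded 16 h at 37C, treated with compounds, infected with luciferase-reporter HCMV at MOI 1 PFU/cell; luciferase read at 72 h post infection, normalized to buffer-only and Salinomycin controls.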
VACV mCherry inh = qHTS for Stage-Specific Inhibitors of Vaccinia Orthopoxvirus: mCherry Reporter Primary qHTS | Vaccinia virus mCherry reporter infection, fluorescence | Potency, µM (highest dose often 36.5 µM), for inactives: at the highest dose activity change, negative = inhibition, hits mostly inhibitors | 0.63% of 310,000 active; calls by dose curve; tested in A549 cells; note: potency is the fitted concentration of half-maximal effect; nearly all actives have a fitted effect of over 35% in size
VACV Venus inh = qHTS for Stage-Specific Inhibitors of Vaccinia Orthopoxvirus: Venus Reporter Primary qHTS. Vaccinia virus Venus reporter expression, fluorescence. Potency, µM (doses to about 36.5 µM), without a hit: top-dose activity change, negative = inhibition, most hits filed as inhibitors. 0.46% of 330,000 active. AID 720580, 2013; calls by dose curve; tested in A549 cells; note: potency is the fitted concentration of half-maximal effect; nearly all actives have a fitted effect of over 30% in size
LASV entry inh = qHTS for Inhibitors of binding or entry into cells for Lassa Virus. Potency, µM (series often up to 37.9 µM), for inactives: top-dose activity change, negative = inhibition, usual class: inhibitors. Lassa virus pseudotype entry inhibition, cell reporter. 1.2% of 300,000 active; calls by dose curve; tested in HEK293 cells; note: potency is the fitted concentration of half-maximal effect; nearly all actives have a fitted effect of over 50% in size
Active calls of the source: *; i = inactive; ? = inconclusive; nt = not tested or not shown; [ ] = another dose, or the depositor's remark. % is set by controls: 0 for no effect and ±100 for the full control effect.

SMILES	MARV entry inh	HCV inhibitor	HCMV antiviral	VACV mCherry inh	VACV Venus inh	LASV entry inh
CCCC(C)C1(CC)C(=O)NC(=Nc2ccccc2OC)NC1=O (stereo not drawn)	-3.2%	-1.6%	3.9	nt	nt	-10.4%
COc1ccc(-c2nc3ccc(NC(=O)COC(C)=O)cc3c(=O)n2Cc2ccccc2)cc1COc1ccc(NC(C)=O)cc1	nt	nt	nt	i	-11.2%	nt
O=S(=O)(Nc1cc(Sc2cccc3cccnc23)c(O)c2ccccc12)c1ccccc1	?	?	-100.4*	nt	nt	18.4µM*
CN(C)CCNC(=O)C(=O)NCC1OCCN1S(=O)(=O)c1cc(F)ccc1F (stereo not drawn)	11.8%	19.4%	-61.0*	i	-14.3%	-0.5%
Cc1ccc(Cl)cc1NC(=O)C1CCN(c2nc3ccccc3n3cccc23)CC1	nt	nt	31.1	-8.7%	-15.6%	-3.2%[46.1 µM]
Cc1nc2ccc(NC(=O)c3ccccc3)cc2c(=O)n1Cc1ccc(F)cc1	nt	nt	-73.1*	-16.5%	?	nt
O[C@H]1CN(CC2CCCCC2)[C@@H](c2ccc(Cl)cc2)C[C@H]1n1cc(C2CC2)nn1	nt	nt	nt	nt	nt	9.95µM*
CCCCCCn1c(SCC#N)nc2ccccc2c1=O	nt	nt	nt	27.7%	-4.8%	nt
CCS(=O)(=O)N1CCc2cc(C(=O)NCc3ccc(Cl)cc3)ccc21	0.0%[46.1 µM]	nt	-17.6	-11.6%	0.9%	-2.8%[46.1 µM]
c1ccc2c(CN3CCOCC3)c[nH]c2c1	nt	4.2%	19.1	nt	nt	nt
S=C(NCCCc1ccccc1)Nc1ccc(Cl)cc1	5.1%	?	-97.6*	-7.6%	?	-27.4%
O=C(Nc1ccc2oc(-c3cccnc3)nc2c1)c1ccc([N+](=O)[O-])o1	?	2.51µM*	-11.9	-12.0%	-6.0%	?
O=C(O)CSc1cc(NS(=O)(=O)c2cccc([N+](=O)[O-])c2)c2ccccc2c1O	nt	11.2µM*	0.0	10µM*	?	nt
Cc1nnc(C)n1/N=C\c1cc(Br)cc(Br)c1O	-9.7%	nt	nt	nt	nt	nt
CCOC(=O)c1ccccc1NC(=O)N(C(C)C)C1CCN(C(C)=O)CC1	-4.5%[46.1 µM]	nt	13.5	-16.6%	-14.0%	-2.9%[46.1 µM]
CC(C(=O)Nc1ccc(Br)cc1C(=O)c1ccccc1)N1CCCCC1 (stereo not drawn)	?	?	-17.6	nt	nt	5.6%
CCCn1c2ccccc2c2nnc(SCC(=O)Nc3cc(C)on3)nc21	-3.2%	-22.9%	60.7	nt	10µM*	-0.8%
Cc1nc(N2CCCCC2)c2c(C)c(C(=O)Nc3ccc4c(c3)OCCO4)sc2n1	nt	?	-61.4*	nt	nt	nt
CCN1CCN(c2cc(C)c3cc(NC(=O)c4cccnc4Cl)ccc3n2)CC1	?	?	34.4	nt	nt	-3.2%
Cc1ccc(-n2c(-c3ccccc3)c[nH]c2=S)cc1	-1.6%[46.1 µM]	?	-74.0*	-10.8%	-19.9%	?
O=C(CSc1nnc2c(n1)[nH]c1ccc(F)cc12)Nc1ccccc1F	21.6%[46.1 µM]	2.8%	-27.2	i	-15.7%	?
COc1cc(C(=O)N2CCC(N3CCN(C)CC3)CC2)ccc1Nc1ncc2c(n1)N(C)c1ccccc1C(=O)N2C	nt	nt	-72.7*	nt	nt	nt
CCOC(=O)C1=C(C)OC(N)=C(C#N)[C@H]1c1cc2ccccc2nc1N1CCCCC1	0.9%	nt	nt	nt	nt	nt
c1ccc2c(CN3CCCCCC3)c[nH]c2c1	?	-28.6%	-77.2*	nt	nt	-14.9%
CCOCCOC(=O)c1[nH]c2c(c1C)C(=O)CC(c1ccccc1)C2 (stereo not drawn)	?	?	-71.0*	-15.3%	?	?
S=C(NCCSCc1ccccc1Cl)Nc1ccccc1	?	?	-21.5	-28.0%	-25.3%	?

High-throughput results as filed in PubChem.
